Data published in PubChem BioAssay (NCATS).
Values without a mark were called inactive. Inconclusive results are not listed. A call without a number means that no potency is given here. Active and inactive are the calls of the source. Unless noted, calls come from the whole dose curve; as a rule, active = well fitted curve in the direction sought with a large enough effect; inconclusive = small, poorly fitted or top-dose-only effect, or another doubt; inactive = no such curve, though single readings can be large; an effect the other way counts as inactive or inconclusive.

Columns and labels:
[1] = target: Luciferin 4-monooxygenase (Photinus pyralis) (UniProt P08659); assay: Biochemical firefly luciferase enzyme assay for NPC (AID 624030);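 note: purified P. pyralis luciferase at 10 nM with luciferin and ATP substrate; nearly all actives have a fitted effect of over 70% in size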; conditions: purified P. pyralis luciferase, luminescence, 5 min; series mostly up to 58.6 µM
Procedure, shortened: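 Purified P. pyralis luciferase at 10 nM in 50 mM Tris Acetate (final), luminescence read within 5 minutes of enzyme addition to compounds. Activity normalised to PTC124 versus DMSO; concentration-response curves classed by r2, magnitude and activity.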

[2] = test system: CP215; assay: qHTS profiling for inhibitors of Plasmodium falciparum proliferation (AID 504749); note: nearly all actives have a fitted effect of over 60% in size; note: potency is the fitted concentration of half-maximal effect; conditions: P. falciparum in erythrocytes, SYBR Green DNA, 72 h; series mostly up to 28.7 µM
Procedure, shortened: (§1)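 P. falciparum-infected erythrocytes (0.3% parasitemia, 2.5% hematocrit) incubated with compound 72 h at 37 C, 5% CO2. Parasite DNA detected by SYBR Green after lysis, overnight at room temperature; normalised to 0.29 uM artemisinin and DMSO.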

[3] = test system: CP297; assay: as above; conditions: P. falciparum in erythrocytes, SYBR Green DNA, 72 h; series mostly up to 28.7 µM
Procedure, shortened: as §1

[4] = test system: JCK; assay: as above; conditions: P. falciparum in erythrocytes, SYBR Green DNA, 72 h; series mostly up to 28.7 µM
Procedure, shortened: as §1

[5] = test system: W2; assay: as above; conditions: P. falciparum in erythrocytes, SYBR Green DNA, 72 h; series mostly up to 28.7 µM
Procedure, shortened: as §1

[6] = target: DNA dC->dU-editing enzyme APOBEC-3G (Homo sapiens) (UniProt Q9HC16); assay: qHTS for inhibitors of Vif-A3G interactions: Validation (AID 588379); conditions: Vif-A3G protein interaction assay; series mostly up to 46.1 µM
Procedure, shortened: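 HeLa cells stably expressing Vif and A3G-eYFP, 700 cells/well, incubated overnight at 37 deg C, then exposed to compound overnight at 37 deg C. Inhibition of Vif-mediated degradation read as increased yellow fluorescence (Ex 488/Em 500-530) by laser-scanning cytometry.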

[7] = target: Androgen receptor (Homo sapiens) (UniProt P10275); assay: qHTS assay for small molecule agonists of androgen receptor signaling (AID 588515; active = well fitted curve in the direction sought with a large enough effect in the signal ratio, with a control signal flat; the % refers to the signal ratio); conditions: AR-UAS-bla HEK293, beta-lactamase ratio, agonist 16 h; active compounds read high
Procedure, shortened: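 EC50 and efficacy came from Hill fits of titrations (up to 92 uM) normalized to 30 nM R1881 as 100% and DMSO as 0%. Compound exposure was 16 h at 37 C on AR-UAS-bla HEK293 cells, with a 405/460/530 nm CCF4 fluorescence read.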

[8] = target: Androgen receptor (Homo sapiens) (UniProt P10275); assay: qHTS assay for small molecule antagonists of androgen receptor signaling (AID 588516; active = well fitted curve in the direction sought with a large enough effect in the signal ratio, with a control signal flat, not every such curve was filed as active; the % refers to the signal ratio); conditions: AR-UAS-bla HEK293, beta-lactamase ratio, antagonist mode, 16 h; series mostly up to 76.8 µM
Procedure, shortened: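 AR-UAS-bla GripTite HEK 293 cells (2000/well) treated with compound titrations plus 10 nM R1881 for 16 h at 37C. Beta-lactamase read by CCF4 FRET (460/530 nm); IC50 from Hill fits, normalized to R1881 and DMSO control wells.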

[9] = target: Guanine nucleotide-binding protein G(i) subunit alpha-1 (Homo sapiens) (UniProt P63096); assay: qHTS Assay for Inhibitors of RGS12 GoLoco Motif Activity (Green Fluorophore) (AID 879); conditions: Galphai1/FITC-RGS12 GoLoco peptide, fluorescence polarization; series mostly up to 57.1 µM;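 note: negative values mean loss of peptide binding seen as reduced polarization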
Procedure, shortened: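 Fluorescence polarization assay: 50 nM Gαi1 with 10 nM FITC-labeled RGS12 GoLoco peptide in 10 mM Tris pH 7.5, 150 mM NaCl, 0.1 mM GDP, 0.05% NP40, 10 min at room temperature with compound.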

[10] = target: Pyruvate kinase (Leishmania mexicana) (UniProt Q27686); assay: qHTS Validation Assay for Inhibitors of Leishmania Mexicana Pyruvate Kinase (AID 945); conditions: purified L. mexicana pyruvate kinase, enzyme activity, E451W mutant enzyme; series mostly up to 57.5 µM
Procedure, shortened: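 Eight-point qHTS titrations in triplicate, data normalized to DMSO neutral control. Reaction: 0.2 nM LmPYK E451W mutant, 0.5 mM PEP, 0.1 mM ADP, 7 mM MgCl2, pH 7.2, one hour at room temperature; luminescent ATP detection.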

[11] = target: Pyruvate kinase PKM (Homo sapiens) (UniProt P14618); assay: qHTS Assay for Activators of Human Muscle Pyruvate Kinase (AID 954; active = well fitted curve in the direction sought with a large enough effect, not every such curve was filed as active); conditions: purified human muscle pyruvate kinase, luciferase-coupled luminescence, 1 h; series mostly up to 57.5 µM
Procedure, shortened: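 Reaction: 0.1 nM purified PKM2 with 0.5 mM phosphoenolpyruvate and 0.1 mM ADP, room temperature, 1 h. Readout: luciferase-based ATP luminescence after stop reagent. Activators judged against a 0.3 nM enzyme column.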

[12] = target: Alpha-galactosidase A (Homo sapiens) (UniProt P06280); assay: Counterscreen for Glucocerebrosidase Inhibitors: qHTS Assay for Human alpha-Galactosidase at pH 4.5 (AID 992); conditions: purified enzyme, fluorogenic substrate; series mostly up to 76.9 µM
Procedure, shortened: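 Concentration-response curves (0.7 nM to 77 uM final) were modeled with the Hill equation to give AC50. Reactions: 2 nM enzyme, 80 uM fluorogenic alpha-galactoside, pH 4.5 citric acid buffer, 20 min, room temperature.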

[13] = target: alpha-glucosidase (Oryza sativa, rice) (UniProt Q653V4); assay: Counterscreen for Glucocerebrosidase Inhibitors: qHTS Assay for Rice alpha-Glucosidase at pH 5.0 (AID 997); conditions: rice alpha-glucosidase enzyme activity; series mostly up to 76.9 µM
Procedure, shortened: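 Rice alpha-glucosidase (4 nM final) with 400 uM 4-methylumbelliferyl-alpha-D-glucopyranoside in citrate buffer pH 5.0, 20 min at room temperature, stopped at pH 10; fluorescence 365/440 nm, compounds 0.7 nM–77 uM, AC50 from Hill fits.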

Sequence of Androgen receptor (Homo sapiens) (P10275 whole entry, looked up): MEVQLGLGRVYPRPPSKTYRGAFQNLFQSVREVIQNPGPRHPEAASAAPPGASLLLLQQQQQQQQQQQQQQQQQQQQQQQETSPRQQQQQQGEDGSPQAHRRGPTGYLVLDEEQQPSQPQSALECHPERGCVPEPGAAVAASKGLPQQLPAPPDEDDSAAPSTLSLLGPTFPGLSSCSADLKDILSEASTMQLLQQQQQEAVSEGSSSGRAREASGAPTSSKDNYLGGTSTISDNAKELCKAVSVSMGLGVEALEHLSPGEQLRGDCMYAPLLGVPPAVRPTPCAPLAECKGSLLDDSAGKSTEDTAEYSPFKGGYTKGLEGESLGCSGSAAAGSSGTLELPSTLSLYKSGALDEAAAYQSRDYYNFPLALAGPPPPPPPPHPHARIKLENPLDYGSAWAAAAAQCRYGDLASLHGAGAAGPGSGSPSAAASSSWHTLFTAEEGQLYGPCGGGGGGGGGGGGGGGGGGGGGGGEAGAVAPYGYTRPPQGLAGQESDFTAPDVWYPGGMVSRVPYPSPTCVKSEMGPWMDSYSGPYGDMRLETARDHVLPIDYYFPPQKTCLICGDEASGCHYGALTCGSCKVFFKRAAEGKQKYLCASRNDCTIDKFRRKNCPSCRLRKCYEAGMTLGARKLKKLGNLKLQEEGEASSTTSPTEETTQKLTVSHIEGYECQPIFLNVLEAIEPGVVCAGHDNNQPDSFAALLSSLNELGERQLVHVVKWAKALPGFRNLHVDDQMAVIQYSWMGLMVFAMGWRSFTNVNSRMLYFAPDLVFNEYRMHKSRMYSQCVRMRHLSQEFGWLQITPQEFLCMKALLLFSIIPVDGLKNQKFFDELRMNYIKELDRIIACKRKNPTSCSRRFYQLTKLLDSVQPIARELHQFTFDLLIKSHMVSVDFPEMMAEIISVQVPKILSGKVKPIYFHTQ
Sequence of Pyruvate kinase PKM (Homo sapiens) (P14618 whole entry, looked up): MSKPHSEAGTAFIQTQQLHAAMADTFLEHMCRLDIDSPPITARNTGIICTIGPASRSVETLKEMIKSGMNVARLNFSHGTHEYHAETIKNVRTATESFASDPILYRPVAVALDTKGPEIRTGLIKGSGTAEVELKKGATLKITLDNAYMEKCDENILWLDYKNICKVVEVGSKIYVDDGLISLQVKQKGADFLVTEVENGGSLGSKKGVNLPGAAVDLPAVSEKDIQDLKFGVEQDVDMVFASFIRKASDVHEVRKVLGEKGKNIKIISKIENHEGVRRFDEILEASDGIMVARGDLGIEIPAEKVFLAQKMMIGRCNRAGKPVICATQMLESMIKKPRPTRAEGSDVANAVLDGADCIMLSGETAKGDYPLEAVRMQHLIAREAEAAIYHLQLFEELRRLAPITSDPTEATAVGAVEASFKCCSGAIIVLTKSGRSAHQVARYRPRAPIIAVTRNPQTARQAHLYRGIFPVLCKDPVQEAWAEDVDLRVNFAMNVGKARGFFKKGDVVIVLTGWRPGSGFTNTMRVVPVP
Sequence of Pyruvate kinase (Leishmania mexicana) (Q27686 2-499 E452W): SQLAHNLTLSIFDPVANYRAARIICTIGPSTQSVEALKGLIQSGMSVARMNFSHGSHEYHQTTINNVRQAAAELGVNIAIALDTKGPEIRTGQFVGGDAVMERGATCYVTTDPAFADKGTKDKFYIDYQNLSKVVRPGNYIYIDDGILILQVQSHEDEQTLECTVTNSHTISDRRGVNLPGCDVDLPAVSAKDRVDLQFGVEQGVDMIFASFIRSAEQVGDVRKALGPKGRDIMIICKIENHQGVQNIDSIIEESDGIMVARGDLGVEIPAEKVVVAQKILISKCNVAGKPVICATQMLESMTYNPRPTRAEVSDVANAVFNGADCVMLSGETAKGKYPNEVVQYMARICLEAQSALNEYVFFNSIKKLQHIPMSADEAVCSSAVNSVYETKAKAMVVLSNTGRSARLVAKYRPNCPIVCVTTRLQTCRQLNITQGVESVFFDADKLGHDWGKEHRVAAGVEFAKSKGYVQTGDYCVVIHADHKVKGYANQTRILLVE
Sequence of Alpha-galactosidase A (Homo sapiens) (P06280 whole entry, looked up): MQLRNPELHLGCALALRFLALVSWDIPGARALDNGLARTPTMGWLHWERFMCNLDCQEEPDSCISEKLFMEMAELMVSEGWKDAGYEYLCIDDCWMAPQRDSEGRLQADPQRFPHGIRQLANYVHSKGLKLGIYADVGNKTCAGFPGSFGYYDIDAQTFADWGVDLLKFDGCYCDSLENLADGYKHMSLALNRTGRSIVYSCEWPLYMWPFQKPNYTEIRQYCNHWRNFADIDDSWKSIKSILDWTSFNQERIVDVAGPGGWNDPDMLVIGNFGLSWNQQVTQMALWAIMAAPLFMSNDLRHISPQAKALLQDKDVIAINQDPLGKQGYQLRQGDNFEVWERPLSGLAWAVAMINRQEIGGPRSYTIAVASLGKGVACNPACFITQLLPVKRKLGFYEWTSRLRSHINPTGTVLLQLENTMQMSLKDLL
Sequence of Guanine nucleotide-binding protein G(i) subunit alpha-1 (Homo sapiens) (P63096 whole entry, looked up): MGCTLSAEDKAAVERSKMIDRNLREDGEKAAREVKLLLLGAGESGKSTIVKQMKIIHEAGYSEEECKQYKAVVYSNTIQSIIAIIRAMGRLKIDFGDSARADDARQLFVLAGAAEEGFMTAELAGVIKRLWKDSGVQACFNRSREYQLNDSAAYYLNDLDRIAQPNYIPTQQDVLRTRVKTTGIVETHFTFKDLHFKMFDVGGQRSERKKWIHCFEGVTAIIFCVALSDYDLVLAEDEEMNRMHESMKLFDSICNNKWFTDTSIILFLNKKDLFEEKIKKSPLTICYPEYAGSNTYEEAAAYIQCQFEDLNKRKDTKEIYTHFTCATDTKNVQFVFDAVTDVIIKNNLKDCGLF
Sequence of Luciferin 4-monooxygenase (Photinus pyralis) (P08659 whole entry, looked up): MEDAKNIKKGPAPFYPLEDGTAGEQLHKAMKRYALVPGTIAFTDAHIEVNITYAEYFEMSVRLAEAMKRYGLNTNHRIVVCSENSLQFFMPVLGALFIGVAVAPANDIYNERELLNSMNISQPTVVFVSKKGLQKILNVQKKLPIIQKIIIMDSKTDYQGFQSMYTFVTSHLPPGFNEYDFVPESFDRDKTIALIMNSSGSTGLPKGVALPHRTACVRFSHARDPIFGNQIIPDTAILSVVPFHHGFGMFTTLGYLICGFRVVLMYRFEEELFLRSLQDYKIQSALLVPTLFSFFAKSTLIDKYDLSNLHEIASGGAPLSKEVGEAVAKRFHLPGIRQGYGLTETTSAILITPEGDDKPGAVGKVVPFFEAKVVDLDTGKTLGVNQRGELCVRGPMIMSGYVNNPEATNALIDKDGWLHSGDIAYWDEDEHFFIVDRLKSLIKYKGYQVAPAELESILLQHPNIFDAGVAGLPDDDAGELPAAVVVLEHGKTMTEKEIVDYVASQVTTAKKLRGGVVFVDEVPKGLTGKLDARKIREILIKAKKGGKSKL
Sequence of DNA dC->dU-editing enzyme APOBEC-3G (Homo sapiens) (Q9HC16 whole entry, looked up): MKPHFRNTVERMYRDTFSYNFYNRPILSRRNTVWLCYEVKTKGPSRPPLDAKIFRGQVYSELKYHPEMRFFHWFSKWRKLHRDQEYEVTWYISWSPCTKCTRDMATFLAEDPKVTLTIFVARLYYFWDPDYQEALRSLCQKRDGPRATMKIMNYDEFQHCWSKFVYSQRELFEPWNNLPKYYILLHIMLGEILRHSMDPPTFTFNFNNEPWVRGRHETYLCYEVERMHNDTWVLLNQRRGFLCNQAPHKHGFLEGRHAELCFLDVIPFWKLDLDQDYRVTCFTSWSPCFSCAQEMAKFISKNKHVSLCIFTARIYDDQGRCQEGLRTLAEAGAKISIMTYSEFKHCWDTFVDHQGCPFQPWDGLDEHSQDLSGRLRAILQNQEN

CN1[C@H]2CC(OC(=O)[C@H](CO)c3ccccc3)C[C@H]1[C@H]1O[C@H]12 (stereo partly drawn)
Potency [1]: inactive
Potency [2]: inactive
Potency [3]: inactive
Potency [4]: inactive

CO[C@H]1/C=C/O[C@@]2(C)Oc3c(C)c(O)c4c(O)c(c5c(c4c3C2=O)NC2(CCN(CC(C)C)CC2)N=5)=NC(=O)/C(C)=C\C=C\[C@H](C)[C@H](O)[C@@H](C)[C@@H](O)[C@@H](C)[C@H](OC(C)=O)[C@@H]1C
Potency [5]: 4.78 µM (active)

COc1cc2c(c(OC)c1OC)-c1ccc(OC)c(=O)cc1[C@H](NC(C)=O)CC2
outcome [6]: inactive

CN(C)c1ccc(C2(c3ccc(N(C)C)cc3)OC(=O)c3cc(N(C)C)ccc32)cc1
activation [7]: 19.5%
outcome [8]: inactive

CC[C@]1(O)C[C@H]2CN(CCc3c([nH]c4ccccc34)[C@](C(=O)OC)(c3cc4c(cc3OC)N(C)[C@@H]3[C@](O)(C(=O)OC)[C@H](OC(C)=O)[C@]5(CC)C=CCN6CC[C@]43[C@@H]65)C2)C1
outcome [9]: inactive
Potency [10]: inactive
outcome [11]: inactive
outcome [12]: inactive
outcome [13]: inactive
